Screening data (PubChem BioAssay)
Rab9 promoter act: Rab9 promoter activation | Huh7 Rab9 promoter-luciferase reporter, luminescence, 24 h | Potency, µM (titrated, usually from 9.22 µM), for inactives: at the top dose activation, negative = inhibition, hits mostly activators | actives 2.8% (n = 320,000) | AID 485297; note: % of control where 0% means no effect; nearly all actives have a fitted effect of over 60% in size
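Huh7 cells stably carrying Rab9 promoter–luciferase reporter, plated 1500 cells/well, compound added after 2 h and incubated 24 h at 37 °C; luciferase luminescence then read after 10 min with detection reagent.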
ELG1 genotoxic: genotoxicity induction in ELG1-luciferase HEK293T cells. HEK293T ELG1-luciferase reporter, luminescence, 16 h. Potency, µM (highest dose often 46 µM), for the others: at the highest dose activity change, positive = activation, most hits filed as activators. actives 1.3% (n = 330,000); note: % of control where 0% means no effect; nearly all actives have a fitted effect of over 60% in size
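After overnight (16 hr) compound treatment at 37 °C, ELG1-luciferase HEK293T cells were lysed with ONE-Glo; luminescence quantified 30 min later at room temperature.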
NPC1 promoter act: NPC1 promoter activation; Huh7 NPC1 promoter luciferase reporter, 24 h; Potency, µM (series often up to 9.22 µM), for the others: at the highest dose activation, actives largely listed as activators; actives 2.4% (n = 320,000); AID 485313; note: % of control where 0% means no effect; nearly all actives have a fitted effect of over 60% in size
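Cells: Huh7 expressing luciferase under the NPC1 promoter, 1500/well. Seeded 2 h, compound added, incubated 24 h at 37 °C. Luciferase reagent, 10 min ambient, then luminescence.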
SMN2 splice up: enhancers of SMN2 splice variant expression; HEK293 SMN2-luciferase splicing reporter, luminescence, 30-36 h; Potency, µM (titrated, usually from 46.1 µM), for inactives: at the highest dose activity change, positive = activation, usual class: activators; actives 2.8% (n = 210,000); AID 1458; note: % of control where 0% means no effect; nearly all actives have a fitted effect of over 55% in size
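HEK293 cells carry an SMN2 […]–luciferase reporter in which exon 7 inclusion puts luciferase in frame. Cells were plated 10-12 h before compound addition, then incubated 30-36 h at 37C. ONE-Glo luminescence was read; sodium butyrate at 4.5 mM final served as control.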
FLuc modulator: counter-screen for miR-21 project: firefly luciferase inhibitors or activators; purified FLuc, Km substrates, luminescence inhibition; Potency, µM (doses to about 57.5 µM), for inactives: top-dose activity change, negative = inhibition, most hits filed as inhibitors; actives 6.9% (n = 360,000); AID 588342;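 note: plate controls were vehicle for no effect and reference inhibitor for full effect; nearly all actives have a fitted effect of over 55% in size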
Target sequence (P08659 whole entry, looked up): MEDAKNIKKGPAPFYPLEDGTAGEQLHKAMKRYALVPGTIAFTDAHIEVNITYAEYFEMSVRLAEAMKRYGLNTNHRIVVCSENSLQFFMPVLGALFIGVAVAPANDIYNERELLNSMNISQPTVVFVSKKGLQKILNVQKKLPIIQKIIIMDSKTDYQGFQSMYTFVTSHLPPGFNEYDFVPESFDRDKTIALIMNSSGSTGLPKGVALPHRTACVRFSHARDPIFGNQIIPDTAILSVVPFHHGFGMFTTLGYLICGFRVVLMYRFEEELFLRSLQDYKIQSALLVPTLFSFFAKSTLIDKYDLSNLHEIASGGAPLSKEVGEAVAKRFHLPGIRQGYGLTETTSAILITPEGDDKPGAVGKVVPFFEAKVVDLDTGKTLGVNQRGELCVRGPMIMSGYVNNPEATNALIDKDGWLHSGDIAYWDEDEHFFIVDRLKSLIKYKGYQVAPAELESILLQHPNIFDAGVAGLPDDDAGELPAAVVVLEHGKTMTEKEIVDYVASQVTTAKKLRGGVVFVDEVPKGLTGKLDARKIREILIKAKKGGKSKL
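Purified P. pyralis luciferase (10nM final) with 10uM D-luciferin and 10uM ATP (Km levels) in 50mM Tris acetate pH 7.5, 10mM Mg acetate, 0.01% Tween-20, 0.05% BSA; qHTS 6-point titration, ~60 µM downward; luminescence read.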
An asterisk follows results filed as active; ? = inconclusive; · = no result shown; [ ] = remark or other dose. This is a sample that favours compounds with a hit; in the whole collection about 7.5% have one here. Calls come from the whole dose curve; as a rule, active = well fitted curve in the direction sought with a large enough effect; inconclusive = small, poorly fitted or top-dose-only effect, or another doubt; inactive = no such curve, though single readings can be large; an effect the other way counts as inactive or inconclusive. Potency is the fitted concentration of half-maximal effect.

SMILES	Rab9 promoter act	ELG1 genotoxic	NPC1 promoter act	SMN2 splice up	FLuc modulator
CCN=C1S/C(=C\c2ccc(N3CCOCC3)cc2C)C(=O)N1CC	-15.5%	-1.6%	-15.6%	-11.6%	-8.7%
COc1ccc(NC(=O)N/C=C/c2ccco2)cc1	1.9%	-1.0%	1.7%	17.6%	?
CCCC(=O)Nc1ccc(-c2nc3cc(C)c(C)cc3o2)cc1	0.355µM*	?	0.355µM*	11.2µM*	1.07µM*
Cc1ccccc1-c1nnc(SCC#N)o1	0.4%	-0.2%	0.1%	·	-13.2%
CCOc1ccc(S(=O)(=O)NCCC(=O)NCC(c2ccco2)N2CCCCC2)cc1 (stereo not drawn)	-5.8%	-0.6%	0.2%	·	6.7%
CCc1ccc(-c2nn[nH]n2)cc1	19.5%	9.4%	1.7%	5.5%	13.5µM*
COc1ccc(CNC(=O)c2nc(SCc3ccccc3F)ncc2Cl)cc1	·	·	·	-52.3%	-2.6%
Clc1ccc(CONc2ncnc3nonc23)c(Cl)c1	3.55µM*	2.6%	?	?	?
C=CCNc1nc(-c2cc3ccccc3o2)cs1	0.631µM*	0.517µM*	1µM*	0.562µM*	0.338µM*
COC(=O)/C(C#N)=C1/C=Cc2ccccc2N1	?	8.1%	24.1%	?	?
c1cnc2c(SCc3ccc(-c4nnco4)cc3)cccc2c1	?	5.6%	?	-0.7%	23.9µM*
C[C@@H]1CN([C@@H](C)CO)C(=O)c2cc(NS(C)(=O)=O)ccc2O[C@@H]1CN(C)S(=O)(=O)c1ccccc1	·	5.2%	·	·	·
CCc1ccc2nc(NC(=O)CSCc3c(C)noc3C)sc2c1	20.4%	7.8%	4.9%	?	21.3µM*
COCc1nc2oc3ccccc3c(=O)c2cc1C(=O)OC	4.47µM*	?	?	·	15.1µM*
Clc1c(-c2ccccc2)nnn1-c1ccccc1	2.24µM*	8.2µM*	2.24µM*	10µM*	3.38µM*
Cc1ccccc1C(=O)N1CCN=C1SCc1ccc([N+](=O)[O-])cc1	1.3%	-11.7%	-6.5%	-33.7%	-0.7%
Cc1ccc(OCC(=O)NNC(=S)NC(=O)C2CCCCC2)c(C)c1	-0.5%	2.9%	-5.8%	·	5.0%
